# Shown are actives, neighbours in structure and some others; about 19% of the full set was active somewhere.
# HT1080NT lethal: kills 2HG-producing HT-1080-NT fibrosarcoma cells; HT-1080-NT fibrosarcoma viability, CellTiter-Glo ATP luminescence, 48 h; Potency, µM (doses to about 46.1 µM), for inactives: at the highest dose activity, negative = less viability, most hits filed as cytotoxic; 1.6% of 360,000 active;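 note: NT is the 2HG producing partner of a matched IDH1 knockdown line; potency is the fitted concentration of half-maximal effect; 0% = DMSO-treated cells and -100% = media-only wells without cells; nearly all actives have a fitted effect of over 55% in size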
#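 Fibrosarcoma NT cells, 750 per well in 5% FBS RPMI, were exposed to compound for 48 hours. Viability: CellTiter-Glo luminescence.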
# DT40 TDP1 no CPT: qHTS for Inhibitors of human tyrosyl-DNA phosphodiesterase 1 (TDP1): qHTS in cells in absence of CPT. DT40 Tdp1-/- hTDP1 cells, no CPT, ATP luminescence, 48 h. Potency, µM (titrated, usually from 46.2 µM), without a hit: top-dose activity change, negative = growth inhibition, usual class: inhibitors. 15% of 420,000 active; note: potency is the fitted concentration of half-maximal effect; nearly all actives have a fitted effect of over 55% in size
#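 Seeded 400 DT40-hTDP1 cells/well (vehicle DMSO, no 20 nM CPT); pinned compounds; ≥48 hr at 37 °C; CellTiter-Glo luminescence as viability measure.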
# TDP1 cell CPT: DT40-hTDP1 cell growth loss with CPT; chicken DT40 Tdp1-/-;hTDP1 cells + 20 nM CPT, ATP luminescence, 48 h; Potency, µM (titrated, usually from 46.2 µM), for the others: top-dose activity change, negative = growth inhibition, usual class: inhibitors; 12% of 420,000 active; AID 686979; note: potency is the fitted concentration of half-maximal effect; nearly all actives have a fitted effect of over 55% in size
#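 Chicken DT40 Tdp1-/- cells complemented with human TDP1, 400 cells/well, exposed to compounds plus 20 nM camptothecin for at least 48 h at 37 C; viability read as ATP content by CellTiter-Glo luminescence.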
# HT1080 IDH1KD tx: HT-1080 IDH1 knockdown cell toxicity (counter line); HT-1080 IDH1 knockdown viability, ATP luminescence, 48 h; AID 686971; 2% of 360,000 active; Potency, µM (top dose mostly 46.1 µM), without a hit: top-dose activity, negative = toxicity, usual class: cytotoxic;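 note: potency is the fitted concentration of half-maximal effect; 0% = DMSO wells and -100% = cell-free medium wells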
#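 % activity derives from luminescence (CellTiter-Glo), normalised to DMSO and no-cell wells. HT-1080-IDH1KD cells, 750/well, had 48 h compound exposure at 37 °C.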
# ELG1 repair inh: ELG1-dependent DNA repair inhibition; HEK293T ELG1-luciferase reporter, luminescence, 16 h; DNA damage induced by 5-fluorouridine; Potency, µM (doses to about 46.1 µM), without a hit: at the highest dose activity change, negative = inhibition, most hits filed as inhibitors; 2.3% of 330,000 active; note: potency is the fitted concentration of half-maximal effect; nearly all actives have a fitted effect of over 55% in size
#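 Luminescence from the luciferase reporter, measured 30 min after ONE-Glo reagent at room temperature, was the read-out. Beforehand, 2,000 cells per well were exposed for 16 hr at 37 °C to 5-fluorouridine together with compound or vehicle.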
# IL1B secr inh: inflammasome signaling inhibition, IL-1 beta readout; THP-1 LPS/ATP IL-1B secretion, AlphaLISA, 16 h; active compounds read low; activity change, % at 57.5 µM; 4.7% of 360,000 active; AID 743279; in the data active = activity change below about -50%; inconclusive = mostly about -30% to -49%
#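 Secreted IL-1B measured by AlphaLISA bead assay after 16 h compound exposure of THP-1 cells; compounds (final up to 57.5 uM) added 1 h before LPS (250 ng/mL) and ATP (1.25 mM) stimulation; lower signal means less secretion.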
# * = called active by the depositor; i = inactive; ? = inconclusive; · = no result given; [ ] = remark or other dose. Unless noted, calls come from the whole dose curve; as a rule, active = well fitted curve in the direction sought with a large enough effect; inconclusive = small, poorly fitted or top-dose-only effect, or another doubt; inactive = no such curve, though single readings can be large; an effect the other way counts as inactive or inconclusive. Unless noted, % is set by controls: 0 for no effect and ±100 for the full control effect.
SMILES,HT1080NT lethal,DT40 TDP1 no CPT,TDP1 cell CPT,HT1080 IDH1KD tx,ELG1 repair inh,IL1B secr inh
COc1ccc(CCNCc2c(C(=O)O)c(C)n(Cc3c(F)cccc3Cl)c2C)cc1OC,·,-3.6%,-7.2%,·,·,·
CCc1ccc2nc(NC(=O)c3ccc(N4C(=O)CCC4=O)cc3)sc2c1,-1.7%,-11.4%,-26.9%,-2.4%,?,-0.9
CCC(C)[C@H](NC(=O)NC1CCN(Cc2ccccc2)CC1)C(=O)OC (stereo partly specified),-6.5%,-17.0%,1.0%,-2.4%,-4.7%,23.6
Cc1ccc(NC(=O)CN2C(=O)COc3ccc(S(=O)(=O)N4CCCCCC4)cc32)cc1C,·,14.6µM*,?,·,·,·
COc1ccccc1NC(=O)c1cc2c(n(-c3ccc(C)cc3)c1=O)CC(C)(C)CC2=O,·,5.2%,-23.1%,·,·,·
CCC1CCCCN1S(=O)(=O)c1ccc(NC(=O)c2nc(SC)ncc2Cl)cc1 (stereo unspecified),·,23.1µM*,20.6µM*,·,·,·
C=CCN1C(=O)C2(NC(=O)c3ccccc3N2)c2ccccc21 (stereo unspecified),?,?,18.4µM*,?,7.9%,52.7
O=C1Nc2ccc(I)cc2/C1=C/c1cc(Br)c(O)c(Br)c1,·,?,13µM*,·,·,·
O=[N+]([O-])c1ccc(CN2CCCCCC2)cc1,-1.8%,-7.9%,0.2%,-10.3%,-2.0%,13.8
Cc1cccc(C)c1NC(=O)C(c1ccncc1)n1c(=O)c(-c2ccccc2)nc2ccccc21 (stereo unspecified),1.0%,?,-11.9%,-8.6%,·,-8.3
Cc1nc(CN2CCN(Cc3nc(C(c4ccccc4)c4ccccc4)no3)CC2)cs1,-14.3%,10.3µM*,7.31µM*,3.0%,-24.7%,-8.0
CCCC(=O)N1CCCC(c2cc(C(=O)Nc3ccc4c(c3)OCO4)no2)C1 (stereo unspecified),14.8%,4.8%,-29.2%,-9.3%,·,3.8
CN(c1ccccc1)S(=O)(=O)c1cccc(NC(=O)Nc2ccc(Cl)cc2C#N)c1,-1.9%,23.1µM*,?,0.3%,?,-9.0
CCN1CCN(C(=O)N(CC(=O)Nc2ccc(C(N)=O)cc2)S(=O)(=O)c2ccc(C)cc2)CC1,-3.8%,-1.1%,-6.4%,0.3%,?,-1.9
CC1CCCCC1NC(=O)Cn1cc([N+](=O)[O-])ccc1=O (stereo unspecified),-3.4%,-21.4%,-2.2%,0.0%,?,7.3
COc1cccc2c1OCC([C@@H]1C[C@H]3CN(Cc4cccc(Cl)c4)C(=O)[C@]34CCCN14)=C2,-19.5%,?,16.4µM*,-19.5%,?,-60.8*
C[C@@H]1CN(C(=O)c2cc(COc3cccc(C(F)(F)F)c3)on2)C[C@H](C)O1,0.0%,?,?,-1.7%,14.6µM*,-6.9
CCN1C(=O)c2ccccc2Sc2ccc(NC(=O)c3ccc(C#N)cc3)cc21,·,16.4µM*,20.6µM*,·,·,·
N#Cc1c(-c2ccc3c(c2)OCO3)csc1N,-16.0%,-25.9%,-19.5%,-7.5%,23.2%,-60.0*
COc1ccc(C2CC3(CC(C)(C)NC(=O)N3)Oc3cc(O)ccc32)cc1 (stereo unspecified),4.4%,?,?,6.5%,-13.5%,13.2
CC1CCN(C(=O)CN2C(=O)C(=O)N(C)C2=O)c2ccccc2S1 (stereo unspecified),-0.7%[9.24 µM],-0.6%,-11.6%,-2.8%,9.8%,-0.6

# Screens as filed in PubChem BioAssay.
